These results are taken from PubChem BioAssay AID686934 (National Center for Advancing Translational Sciences (NCATS), 2013).

Molecules are shown by their SMILES. Results filed as inconclusive are left out. A number with no mark means an inactive call. Calls come from the whole dose curve; as a rule, active = well fitted curve in the direction sought with a large enough effect; inconclusive = small, poorly fitted or top-dose-only effect, or another doubt; inactive = no such curve, though single readings can be large or run the other way.

This test can be described thus: qHTS screen for small molecules that inhibit ELG1-dependent DNA repair: SAR in Cell-Based Luciferin Counter Assay. The settings on record: cell-based luciferase counter-screen, luminescence; series mostly up to 45.7 µM; activity change, negative = inhibition: at the top concentration. From the text:
Cancer cells divide rapidly compared to normal cells in the body. During cell division, cancer cells need to duplicate their genome by DNA replication. The failure of genome duplication leads to cancer cells' death. Therefore, inhibitors of DNA replication could specifically kill cancer cells. Based on this concept, many chemotherapeutic agents were developed and have been used to treat cancer patients. However, there are a limited number of agents available in the clinical setting, and some of those that do exist have low efficacy and severe side effects. Therefore, if we can find the compounds that effectively block DNA replication either by directly damaging DNA or by inhibiting other cellular mechanisms, the options for cancer treatment will be broadened. With this in mind, we developed a quantitative high-throughput ELG1-luciferase reporter gene assay. Small molecules that specifically block ELG1 function in response to DNA damage can be identified by monitoring the suppression of luciferase activity. Since ELG1 defines a pathway for repairing DNA damage, agents blocking ELG1 function can be used to sensitize cancer cells to chemotherapeutic agents whose mechanism of action involves the induction of DNA damage. This assays is a counterscreen, that is more specifically, a cell-based luciferase assay following treatment with putative ELG1 antagonists to eliminate luciferase enhancers/inhibitors NIH Molecular Libraries Probe Production Network [MLPCN] NIH Chemical Genomics Center [NCGC] MLPCN Grant: R03 MH092164 Assay Provider: Kyungjae Myung, NHGRI, NIH
3 uL of substrate reagent will be pipetted into each well in 1536-well white, solid-bottom plates using a FRD dispenser, followed by addition of 23 nL of DMSO or compounds by pintool. After compound addition, 1 µL of luciferase will be added into the wells. The plates will be read in a ViewLux CCD-based plate reader.
(In general: In qHTS, concentration-response curves come from the screen itself.)
For `CN[C@@H]1C[C@@]2(C)O[C@@H]([C@@H]1OC)n1c3ccccc3c3c4c(c5c6ccccc6n2c5c31)C(=O)NC4`, the “activity change, negative = inhibition” value is -73.1%. Under `CCCCCC1C(=O)O[C@H](C)[C@@H](NC(=O)c2cccc(NC=O)c2O)C(=O)OC(C)C1OC(=O)CC(C)C` (stereo partly specified) stands 4.59%; under `O=C(CCl)c1ccc(O)c(O)c1`, -10.9%; under `CC(=O)OCC1=C[C@H]2[C@@H]3C(C)(C)[C@]3(OC(=O)Cc3ccccc3)C[C@@H](C)[C@]2(O)[C@@H]2C=C(C)C(=O)[C@@]2(O)C1`, 51.3%. Under `CCCC(=O)O[C@@H]1[C@@H](C)[C@@]2(O)[C@@H](C=C(CO)C[C@]3(O)C(=O)C(C)=C[C@@H]23)[C@@H]2C(C)(C)[C@]12OC(=O)CCC` stands 64.7%; under `CCCSc1ccc2nc(NC(=O)OC)[nH]c2c1`, 64.3%.
